Measurements reported in PubChem BioAssay (Tox21).
Records with an inconclusive call do not appear. The source made the active and inactive calls. Unless noted, calls come from the whole dose curve.

What was measured:
[1] = Nuclear factor erythroid 2-related factor 2/antioxidant responsive element (Nrf2/ARE) small molecule agonists: qHTS cell viability counter screen in human keratinocytes (AID 1919968; active = well fitted curve in the direction sought with a large enough effect in the repeat runs; an effect the other way counts as inactive or inconclusive; note: nearly all actives have a fitted effect of over 55% in size)
In short: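 In human HaCaT keratinocytes stably expressing an ARE-driven luciferase, compound exposure lasted 23 h at 37 C under 5% CO2. Viable cells are quantified with a protease-based fluorogenic reagent (CellTiter-Fluor) read 1 h after addition.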

[2] = Nuclear factor erythroid 2-related factor 2/antioxidant responsive element (Nrf2/ARE) small molecule agonists: luciferase reporter gene qHTS assay in human keratinocytes (AID 1919969); note: nearly all actives have a fitted effect of over 35% in size
[3] = molecular target: Gonadotropin-releasing hormone receptor (Homo sapiens) (UniProt P30968); assay: Human gonadotropin-releasing hormone receptor (GnRHR) small molecule agonists, calcium flux assay in GnRHR-HEK293 cells (AID 1920063); note: nearly all actives have a fitted effect of over 35% in size
In short: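 Intracellular calcium rise is the read-out: engineered human GnRHR HEK293 cells, dye-loaded, are exposed to DMSO-dissolved compounds and fluorescence at Ex/Em 480/540 is tracked for 3 min.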

[4] = molecular target: KiSS-1 receptor (Homo sapiens) (UniProt Q969F8); assay: Human kisspeptin (KISS1R) small molecule agonists, calcium flux assay in KISS1R-HEK293 cells (AID 1920064; active = well fitted curve in the direction sought with a large enough effect in the repeat runs; an effect the other way counts as inactive or inconclusive)
In short: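 Concentration-response testing used 15 concentrations in triplicate on human KISS1R-expressing HEK293 cells. Calcium-dependent fluorescence (Ex/Em 480/540) was followed kinetically for 3 min after compound transfer.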

[5] = G protein-coupled receptor (GPCR) small molecule agonists, calcium flux assay: HEK293 wild type cell line counter screen (AID 1920065)
In short: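 Fluorescence intensity signals activation. After overnight (18 h) culture and a 1 h calcium dye load at 37 C, compounds are added by pin tool and the plate read at 480/540 nm for 3 min in 1 s steps.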

[6] = p53 small molecule agonists, cell-based qHTS assay with human liver microsomes (AID 1963577);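 note: p53 response element beta-lactamase reporter cells with liver microsomes plus NADPH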
In short: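 Reporter activation was measured by LiveBLAzer fluorescence intensity in p53RE-bla cells, which had been exposed to compounds for 16 h at 37 C alongside 0.5 mg/mL human liver microsomes and 0.5 mg/mL NADPH (final concentrations).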

[7] = p53 small molecule agonists, cell-based qHTS assay with rat liver microsomes (AID 1963578)
In short: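 Compound in DMSO added to p53RE-bla cells 5 h post-plating; rat microsomes/NADPH 0.5 mg/mL final; 16 h, 37 C; LiveBLAzer 2 h RT.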

[8] = p53 small molecule agonists, cell-based qHTS assay with human liver microsomes: qHTS cell viability counter screen (AID 1963579); note: nearly all actives have a fitted effect of over 45% in size
In short: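 HLM-supplemented (0.5 mg/mL final) and NADPH-supplemented (0.5 mg/mL final) p53RE-bla cultures, 4,000 cells per well, were dosed with compounds in DMSO for 16 h at 37 C; luminescent ATP detection (CellTiter-Glo, 30 min, room temperature) quantified surviving cells.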

[9] = p53 small molecule agonists, cell-based qHTS assay with rat liver microsomes: qHTS cell viability counter screen (AID 1963580); note: nearly all actives have a fitted effect of over 45% in size
In short: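 Luminescent ATP readout (CellTiter-Glo, 30 min at room temperature) reports viability of p53RE-bla HCT-116 cells after 16 h at 37 C with test compounds under metabolic activation by rat liver microsomes and NADPH at 0.5 mg/mL final each.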

[10] = p53 small molecule agonists, cell-based qHTS assay (AID 1963582; active = well fitted activation curve with a large enough effect in the signal ratio in the repeat runs, not every such curve was filed as active; the % refers to the signal ratio)
In short: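 After plating, p53RE-bla cells sat 5 h in the incubator; compounds or DMSO vehicle were pinned in; a 16 h incubation at 37 C followed; FRET substrate was added and, 2 h later at RT, fluorescence was measured.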

[11] = cAMP Responsive Elements (CRE) small molecule agonists, cell-based qHTS assay (AID 1963590)
In short: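 Compound exposure lasted 3 h at 37 C/5% CO2 in CRE-bla HEK 293T cells grown in assay medium with 10% dialyzed FBS and 25 mM HEPES. Reporter signal came from LiveBLAzer B/G FRET substrate, 2 h, room temperature.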

[12] = cAMP Responsive Elements (CRE) small molecule antagonists, cell-based qHTS assay (AID 1963591; active = well fitted inhibition curve with a large enough effect in the signal ratio in the repeat runs, not every such curve was filed as active; the % refers to the signal ratio)
In short: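 Stimulation used NKH477 at a final 0.25 uM for 3 h in compound-treated CRE-bla HEK293T cells, seeded 18 h beforehand. Reporter activity was measured with LiveBLAzer B/G FRET substrate after 2 h at room temperature.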

[13] = molecular target: Beta-2 adrenergic receptor (Homo sapiens) (UniProt P07550); assay: Adrenergic beta2 receptor (ADRB2) small molecule antagonists, cell-based qHTS assay (AID 1963592); note: series mostly up to about 92 µM; nearly all actives have a fitted effect of over 50% in size
In short: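 Assay format: CHO-ADRB2 cells, 18-20hr seeding at 37C/5% CO2, then compound plus 1nM isoproterenol agonist mix for 0.5hr RT. Homogeneous time-resolved fluorescence cAMP detection after 1hr, expressed as 665/615 nm ratio.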

[14] = molecular target: Beta-2 adrenergic receptor (Homo sapiens) (UniProt P07550); assay: Adrenergic beta2 receptor (ADRB2) small molecule agonists, cell-based qHTS assay (AID 1963593);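 note: CHO cells stably overexpressing human ADRB2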
In short: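 CHO cells stably over-expressing ADRB2 were plated overnight at 37C, then dosed with compounds plus a stimulation mix containing 100uM IBMX and 25uM Ro-20-1724 for 0.5hr at room temperature. cAMP was measured by HTRF competition, 1hr.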

[15] = molecular target: D(2) dopamine receptor (Homo sapiens) (UniProt P14416); assay: Dopamine D2 receptor (DRD2) small molecule agonists, cell-based qHTS assay (AID 1963594); note: nearly all actives have a fitted effect of over 35% in size
In short: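 HEK293 cells stably expressing DRD2 were cultured 24 h at 37 C, then given Ro20-1724 (0.1 mM final) and compounds for 10 min at room temperature. NKH477 (200nM) was then added for 30 min. cAMP was read by HTRF.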

[16] = molecular target: D(2) dopamine receptor (Homo sapiens) (UniProt P14416); assay: Dopamine D2 receptor (DRD2) small molecule antagonists, cell-based qHTS assay (AID 1963595; active = well fitted inhibition curve with a large enough effect in the signal ratio in the repeat runs, with a control signal flat; the % refers to the signal ratio)
In short: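 Antagonist mode in DRD2-HEK293 cells: after compound addition with 0.1 mM Ro20-1724, cells received quinpirole (12 nM) and NKH477 (200 nM) for 30 min at room temperature; HTRF cAMP read after 1 h detection.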

[17] = molecular target: 5-hydroxytryptamine receptor 2A (Homo sapiens) (UniProt P28223); assay: 5-hydroxytryptamine receptor 2A (HTR2A) small molecule antagonists, cell-based qHTS assay (AID 1963586); note: nearly all actives have a fitted effect of over 45% in size
In short: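 CHO cells stably expressing human HTR2A were plated for 18 h at 37 C, then loaded with calcium dye for 1 h. Compounds were preincubated 5 min at room temperature before DOI (4 nM solution) was added. Kinetic fluorescence was read for 3 min.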

[18] = molecular target: Muscarinic acetylcholine receptor M1 (Homo sapiens) (UniProt P11229); assay: Cholinergic receptor muscarinic 1 (CHRM1) small molecule antagonists, cell-based qHTS assay (AID 1963588); note: nearly all actives have a fitted effect of over 40% in size
In short: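 Compounds were tested at 15 concentrations in three independent runs. Dye-loaded CHRM1-CHO cells were exposed 5 min at room temperature before stimulation by acetylcholine added at 50nM. Intracellular calcium was read kinetically on FDSS for 3 min.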

[19] = molecular target: Muscarinic acetylcholine receptor M1 (Homo sapiens) (UniProt P11229); assay: Cholinergic receptor muscarinic 1 (CHRM1) small molecule agonists, cell-based qHTS assay (AID 1963589); note: nearly all actives have a fitted effect of over 35% in size
In short: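 Fluorescent calcium dye reports M1 activation in stably transfected CHO cells. Compounds, 15 concentrations, added after 1 h dye loading at 37 C; kinetic reading at 1 sec intervals.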

[20] = molecular target: 5-hydroxytryptamine receptor 2A (Homo sapiens) (UniProt P28223); assay: 5-hydroxytryptamine receptor 2A (HTR2A) small molecule agonists, cell-based qHTS assay (AID 1963587); note: nearly all actives have a fitted effect of over 30% in size
In short: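 HTR2A-CHO cells, plated 18 h at 37 C/5% CO2, dye-loaded 1 h at 37 C; compounds in DMSO added by pin tool (agonist mode). Intracellular calcium flux read as kinetic fluorescence on FDSS over 2 min at 1 s intervals.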
% is set by controls: 0 for no effect and ±100 for the full control effect.

Chain of KiSS-1 receptor (Homo sapiens) (Q969F8 whole entry, looked up): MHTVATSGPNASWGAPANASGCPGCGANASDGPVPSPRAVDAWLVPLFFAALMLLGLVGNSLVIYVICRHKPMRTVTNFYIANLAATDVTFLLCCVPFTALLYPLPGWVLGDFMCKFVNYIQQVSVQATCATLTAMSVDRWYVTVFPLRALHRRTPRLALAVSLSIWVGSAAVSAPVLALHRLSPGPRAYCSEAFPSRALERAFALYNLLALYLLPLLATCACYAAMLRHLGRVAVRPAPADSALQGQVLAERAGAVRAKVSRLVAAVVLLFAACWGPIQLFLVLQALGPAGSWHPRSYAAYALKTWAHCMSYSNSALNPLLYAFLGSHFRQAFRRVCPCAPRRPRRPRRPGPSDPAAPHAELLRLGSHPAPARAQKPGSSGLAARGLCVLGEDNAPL
Chain of 5-hydroxytryptamine receptor 2A (Homo sapiens) (P28223 whole entry, looked up): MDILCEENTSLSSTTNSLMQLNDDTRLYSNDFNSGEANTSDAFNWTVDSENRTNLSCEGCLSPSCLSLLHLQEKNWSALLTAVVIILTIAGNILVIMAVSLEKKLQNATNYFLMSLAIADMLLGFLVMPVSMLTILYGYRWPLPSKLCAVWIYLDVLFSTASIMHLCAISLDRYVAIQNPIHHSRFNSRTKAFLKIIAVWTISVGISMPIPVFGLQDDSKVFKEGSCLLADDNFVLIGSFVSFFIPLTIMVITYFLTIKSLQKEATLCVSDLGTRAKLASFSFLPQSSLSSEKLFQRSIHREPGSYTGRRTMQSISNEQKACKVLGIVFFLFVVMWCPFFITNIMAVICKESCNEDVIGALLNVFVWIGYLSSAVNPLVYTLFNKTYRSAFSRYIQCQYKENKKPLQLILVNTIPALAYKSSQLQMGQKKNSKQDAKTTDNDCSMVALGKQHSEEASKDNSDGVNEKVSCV
Chain of Muscarinic acetylcholine receptor M1 (Homo sapiens) (P11229 whole entry, looked up): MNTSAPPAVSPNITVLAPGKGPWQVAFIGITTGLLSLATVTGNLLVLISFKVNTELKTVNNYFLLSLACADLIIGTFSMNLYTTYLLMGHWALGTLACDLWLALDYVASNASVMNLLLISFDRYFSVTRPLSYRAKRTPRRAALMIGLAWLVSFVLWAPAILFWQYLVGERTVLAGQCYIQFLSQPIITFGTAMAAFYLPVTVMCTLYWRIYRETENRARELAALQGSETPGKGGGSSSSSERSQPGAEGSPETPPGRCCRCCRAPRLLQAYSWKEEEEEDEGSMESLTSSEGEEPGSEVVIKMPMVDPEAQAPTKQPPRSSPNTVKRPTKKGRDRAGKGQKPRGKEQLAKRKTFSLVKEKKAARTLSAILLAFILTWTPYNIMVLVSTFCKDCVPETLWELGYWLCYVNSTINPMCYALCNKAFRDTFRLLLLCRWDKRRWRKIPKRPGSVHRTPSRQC
Chain of Beta-2 adrenergic receptor (Homo sapiens) (P07550 whole entry, looked up): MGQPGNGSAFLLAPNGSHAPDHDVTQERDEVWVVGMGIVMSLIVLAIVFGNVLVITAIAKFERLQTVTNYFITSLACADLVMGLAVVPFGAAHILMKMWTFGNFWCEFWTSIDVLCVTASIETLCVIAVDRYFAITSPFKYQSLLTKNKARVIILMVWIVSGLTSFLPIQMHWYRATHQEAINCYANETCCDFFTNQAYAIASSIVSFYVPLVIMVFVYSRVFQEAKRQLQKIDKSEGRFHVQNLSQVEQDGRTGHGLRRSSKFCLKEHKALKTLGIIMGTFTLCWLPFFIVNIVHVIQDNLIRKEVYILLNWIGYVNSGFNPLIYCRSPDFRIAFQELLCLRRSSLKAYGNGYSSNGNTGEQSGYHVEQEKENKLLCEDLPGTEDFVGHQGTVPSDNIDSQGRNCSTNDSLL
Chain of Gonadotropin-releasing hormone receptor (Homo sapiens) (P30968 whole entry, looked up): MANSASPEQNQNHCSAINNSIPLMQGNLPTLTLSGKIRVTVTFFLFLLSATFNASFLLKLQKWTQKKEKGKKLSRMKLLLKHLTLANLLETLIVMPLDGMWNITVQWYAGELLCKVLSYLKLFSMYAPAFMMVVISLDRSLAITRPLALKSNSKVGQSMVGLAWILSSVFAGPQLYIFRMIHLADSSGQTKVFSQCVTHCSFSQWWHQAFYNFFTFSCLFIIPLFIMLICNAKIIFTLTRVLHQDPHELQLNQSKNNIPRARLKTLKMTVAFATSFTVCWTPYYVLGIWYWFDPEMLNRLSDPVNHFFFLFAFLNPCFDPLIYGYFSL
Chain of D(2) dopamine receptor (Homo sapiens) (P14416 whole entry, looked up): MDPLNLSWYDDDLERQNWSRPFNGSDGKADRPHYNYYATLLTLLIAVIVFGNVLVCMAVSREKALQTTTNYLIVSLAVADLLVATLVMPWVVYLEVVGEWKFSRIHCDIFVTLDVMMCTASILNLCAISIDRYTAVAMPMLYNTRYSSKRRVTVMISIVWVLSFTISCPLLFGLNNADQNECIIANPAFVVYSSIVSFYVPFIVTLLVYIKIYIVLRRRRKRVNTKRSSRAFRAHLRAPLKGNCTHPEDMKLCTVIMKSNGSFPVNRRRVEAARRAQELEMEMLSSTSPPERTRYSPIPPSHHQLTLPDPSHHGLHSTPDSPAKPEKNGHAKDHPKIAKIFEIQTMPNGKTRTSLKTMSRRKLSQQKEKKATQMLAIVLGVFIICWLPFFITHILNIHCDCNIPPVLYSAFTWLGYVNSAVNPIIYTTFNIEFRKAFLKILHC

NCCCNCCSP(=O)(O)O
inactive: activity change, negative = cytotoxicity [1] -4.44% [at 8.39 µM] | activity, positive = activation [2] -4.57% [at 8.39 µM] | activity change [3] -1.6% [at 5.22 µM, hits give high values] | activation [4] -1.03% [at 6.97 µM] | activation [5] -0.178% [at 5.23 µM] | activation [6] 9.01% [at 5.99 µM] | activation [7] 0.418% [at 5.99 µM] | activity change, negative = cytotoxicity [8] -1.63% [at 5.99 µM] | activity change, negative = cytotoxicity [9] 7.5% [at 5.99 µM] | activation [10] 1.38% [at 5.99 µM] | activation [11] 0.961% [at 8.39 µM] | activity change, negative = inhibition [12] 10.3% [at 8.39 µM] | activity change, negative = inhibition [13] -7.99% [at 8.39 µM] | activation [14] -33.3% [at 8.39 µM] | activation [15] -13.4% [at 8.39 µM] | activity change, negative = inhibition [16] 5.25% [at 8.38 µM]

C#CC(O)CCCCC (configuration not stated)
inactive: Potency [1] | Potency [2] | Potency [3] | outcome [4] | outcome [5] | Potency [6] | Potency [7] | Potency [8] | Potency [9] | Potency [10] | Potency [17] | Potency [18] | Potency [19] | Potency [11] | Potency [12] | Potency [13] | Potency [14] | Potency [15] | Potency [16]

Clc1cc(Cl)c(-c2c(Cl)c(Cl)cc(Cl)c2Cl)cc1Cl
inactive: Potency [1] | Potency [2] | Potency [3] | outcome [4] | outcome [5] | Potency [6] | Potency [7] | Potency [8] | Potency [9] | Potency [10] | Potency [17] | Potency [20] | Potency [19] | Potency [11] | Potency [12] | Potency [13] | Potency [15] | Potency [16]

CC(C)Oc1ccccc1O
inactive: Potency [1] | Potency [2] | Potency [3] | outcome [4] | outcome [5] | Potency [6] | Potency [7] | Potency [8] | Potency [9] | Potency [10] | Potency [17] | Potency [20] | Potency [18] | Potency [11] | Potency [12] | Potency [13] | Potency [14] | Potency [16]

CCCCCCC(O)CCCCCCCCCCC(=O)OC (configuration not stated)
inactive: Potency [1] | Potency [2] | Potency [3] | outcome [4] | outcome [5] | Potency [6] | Potency [7] | Potency [8] | Potency [9] | Potency [10] | Potency [17] | Potency [20] | Potency [19] | Potency [12] | Potency [13] | Potency [14] | Potency [15] | Potency [16]

CC(=O)Nc1ccc(N)cc1
inactive: Potency [1] | Potency [2] | Potency [3] | outcome [4] | outcome [5] | Potency [6] | Potency [7] | Potency [8] | Potency [9] | Potency [10] | Potency [17] | Potency [20] | Potency [18] | Potency [11] | Potency [12] | Potency [13] | Potency [14] | Potency [15] | Potency [16]

O=C(O)c1cc(Cl)cc([N+](=O)[O-])c1Cl
inactive: Potency [1] | Potency [2] | Potency [3] | outcome [4] | outcome [5] | Potency [6] | Potency [7] | Potency [8] | Potency [9] | Potency [10] | Potency [17] | Potency [20] | Potency [18] | Potency [19] | Potency [12] | Potency [13] | Potency [14] | Potency [15] | Potency [16]
